Growth data for 15 molecules are collected here from PubChem BioAssay (NCI).

Holding throughout (assay): NCI-60 one-dose screen, 48 h (100 = growth as untreated, 0 = no growth, -100 = all killed)
Details in all cases: 10 µM unless noted

For assay [1], the system named is NCI-H23 lung.
The test system of assay [2] is NCI-H322M lung.
Assay [3] concerns HOP-62 NSCLC.
For assay [4], the system named is NCI-H460 lung.
Assay [5] has as its system HOP-92 NSCLC.
Assay [6] deals with NCI-H522 lung.
For assay [7], the system named is A549/ATCC NSCLC.
Assay [8] relates to 786-0 renal.
Assay [9] concerns COLO 205 colon.

Compounds without any hit were thinned out: in the full panel of roughly 83,000, 20% have a hit.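 The endpoint reported here, percent growth, reads 100 for growth as untreated, 0 for no net growth and -100 for all cells dead.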 A number with no mark means an inactive call. The source made the active and inactive calls. The calls were made as follows: active = growth percent below 10; inactive = the rest.

For `O=C(Cn1cccc(Nc2ccccc2)c1=O)Nc1ccccc1`, the growth in assay [1] is 113%; in assay [2], 114%; in assay [3] it was 105%; in assay [4] it was 106%; in [5] it was 97%; in assay [6] it was 110%. Further, the growth in [7] was 106%; in assay [8], 106%; in assay [9], 107%.

Regarding `COc1cc(/C=C/c2cc(O)c3cc(C(C)=O)c(=O)oc3c2)cc2c1O[C@]1(C)CC[C@@H](O)C(C)(C)[C@H]1C2`, the growth in assay [1] was 52.1%; in assay [2], 67.6%; in assay [3] it was 50.4%; in assay [4], 23%; in assay [5] it was 33.2%; in assay [6], 67.7%. For the same molecule, the results for the growth in [7], in assay [8] and in assay [9] were 52.2%, -1.22% (active) and 89.8%, respectively.

Consider `COc1cccc2c1C(=O)c1c(O)c3c(c(O)c1C2=O)C[C@](O)(C(=O)CO)C[C@H]3O[C@@H]1C[C@@H](NC(=O)CCCCCN(C)C2(c3ccc(F)cc3)CC3CCC2C3)[C@H](O)[C@@H](C)O1` (some centres undefined), for which the growth in assay [1] was 40.8%; in assay [2] it was 53.7%; in [3], 46.9%; in assay [4] it was -84.2% (active); in assay [5], 51.6%; in assay [6] it was -83.1% (active). Besides, the growth was 19.7% in [7], -92.7% (active) in [8] and -63.7% (active) in assay [9].

As to `CSc1ccc(SC2c3ccc(C)cc3Oc3nc(N)c(C#N)c(N)c32)cc1` (centres undefined), the growth in assay [1] was -74.2% (active); in assay [2], -20.9% (active); in [3] it was -27.8% (active); in assay [4], -72.5% (active); in [5] it was -67.6% (active); in [6], -91.1% (active). The growth was 0.603% (active) in assay [7], -96.6% (active) in [8] and -76.7% (active) in assay [9].

For the molecule `COc1ccc(-c2n[nH]nc2-c2csc3ccccc23)cc1OC`, the growth in [1] was 35%; in assay [2], 51.7%; in [3], 25.2%; in assay [4] it was 15.7%; in assay [5], 41.6%; in [6], 7.11% (active). In addition, the growth in assay [7] is 31.9%; in assay [8], 30.7%; in [9] it was 34.7%.

`COc1ccccc1Nc1nc(-c2cc3cccc(C(F)(F)F)c3oc2=O)cs1`: the growth is 18.6% in [1]; 33% in [2]; 25.3% in assay [3]; 4.14% (active) in [4]; 26.9% in assay [5]; -16.5% (active) in assay [6]. In addition, the growth in assay [7] was 17.1%; in assay [8] it was 20.8%; in assay [9] it was -50.3% (active).

Turning to `NC(=O)c1cc(Cl)ccc1NC(=O)/C=C/c1ccccc1`, the growth in [1] was 60.3%; in [2], 45.1%; in assay [3], 84.9%; in [4] it was 12.1%; in [5], 58.7%; in [6], 4.73% (active). For the same molecule, the growth in assay [7] is 17.8%; in [8] it was 56.8%.

In the case of `Fc1ccc2[nH]cc(SSc3c[nH]c4ccc(F)cc34)c2c1`, the growth in assay [1] was 45.9%; in assay [2], 89.7%; in assay [3] it was 31.7%; in [4], 30.5%; in [5], -27.9% (active); in assay [6], 0.948% (active). Moreover, the growth in assay [7] was 19.3%; in assay [8], 60.8%; in [9] it was 40.9%.

For `Cn1c(=O)[nH]c(=O)c2nc(CCC(=O)NCCC(=O)O)c(=O)[nH]c21`, the growth in [1] was 97.5%; in assay [2] it was 100%; in assay [3], 105%; in assay [4] it was 103%; in assay [5], 98.2%; in assay [6], 96.5%. For the same molecule, the growth is 103% in assay [7], 109% in [8] and 109% in assay [9].

Take `O=c1ccccc(-c2ccc(Br)cc2)c1O`: the growth in assay [1] is 13.9%; in assay [2] it was 21.1%; in [3], 10.6%; in assay [4], 2.75% (active); in assay [5], 58%; in assay [6], 19.2%. Moreover, the values for the growth in assay [7], in [8] and in assay [9] were 11%, 8.52% (active) and 22.7%, respectively.

Consider `CCCOc1cc2ccccc2cc1C(=O)Nc1nc(N)c2c(ccc3nccc32)[nH]1`, for which the growth in assay [1] is -55.1% (active); in assay [2], -35.1% (active); in assay [3], -68.8% (active); in [4], -75.8% (active); in [5], -71.2% (active); in assay [6], -59.6% (active). The growth in [7] was -70.3% (active); in assay [8], -71.9% (active); in [9], -78.3% (active).

`N#CN1CC[C@H](C(=O)Nc2cc3cc(C(N)=O)ccc3cn2)C1`: the growth in assay [1] was -8.58% (active); in assay [2], 13.6%; in assay [3] it was -27.1% (active); in [4] it was 6.93% (active); in [5], -6.94% (active); in [6], -50% (active). The growth is 1.68% (active) in assay [7], 4.19% (active) in assay [8] and -70.1% (active) in assay [9].

Turning to `O=[N+]([O-])c1ccc(Nc2nc(NCCN3CCOCC3)ncc2[N+](=O)[O-])cc1`, the growth was 89.9% in assay [1]; 85% in assay [2]; 96% in [3]; 94.4% in [4]; 89.9% in assay [5]; 72.6% in assay [6]. For the same molecule, the growth in assay [7] is 98.9%; in assay [8], 92.6%; in assay [9], 97.1%.

Consider `CC(C)C1=C[C@@]23CC[C@@H]4[C@](C)(CCC[C@@]4(C)C(=O)N4CCCNCC4)[C@H]2C[C@@H]1[C@H]1C(=O)CCC(=O)[C@H]13`, for which the growth is 96.4% in assay [1]; 106% in [2]; 97.3% in [3]; 104% in assay [4]; 101% in [5]; 91.5% in assay [6]. For the same molecule, the growth in assay [7] is 101%; in assay [8] it was 104%; in assay [9], 134%.

Take `CC(=O)c1cc2c(N)c(C(=O)Nc3cccc4ccccc34)sc2nc1C`: the growth in assay [1] is 34.6%; in assay [2], 45.4%; in assay [3] it was 38.9%; in assay [4], 7.21% (active); in assay [5] it was 61.6%; in assay [6], 13%. In addition, the growth in [7] is 22%; in assay [8], 31.6%; in assay [9], -27% (active).
